# According to PubChem BioAssay (EPA / NIEHS):
# Inconclusive results are not listed. Active and inactive are the calls of the source. How the source made its calls: active means hit-call score of the fitted dose curve at least 0.9, where 1 is the maximum; inconclusive means response in the unintended direction; inactive means score below 0.9.
# Columns and labels:
# [1] = biological target: Muscarinic acetylcholine receptor M2 (Homo sapiens) (UniProt P08172); test: NVS_GPCR_hM2: NovaScreen (NVS) G Protein-Coupled Receptor Assay for human Muscarinic, M2 Receptor (AID 2283273)
# Chain of Muscarinic acetylcholine receptor M2 (Homo sapiens) (P08172 whole entry, looked up): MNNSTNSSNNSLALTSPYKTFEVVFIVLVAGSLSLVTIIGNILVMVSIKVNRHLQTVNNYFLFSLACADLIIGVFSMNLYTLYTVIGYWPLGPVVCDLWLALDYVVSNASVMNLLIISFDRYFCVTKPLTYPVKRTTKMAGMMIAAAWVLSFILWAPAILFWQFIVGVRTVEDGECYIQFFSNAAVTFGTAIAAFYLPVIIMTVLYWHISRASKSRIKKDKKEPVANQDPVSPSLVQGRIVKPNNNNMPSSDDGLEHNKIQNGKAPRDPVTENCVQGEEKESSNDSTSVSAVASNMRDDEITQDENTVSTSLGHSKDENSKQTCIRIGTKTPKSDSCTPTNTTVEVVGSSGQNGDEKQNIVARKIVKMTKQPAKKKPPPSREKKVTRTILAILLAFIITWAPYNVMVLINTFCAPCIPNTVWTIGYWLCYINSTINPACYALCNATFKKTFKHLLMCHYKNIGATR
# Outline: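 Cell-free radioligand binding using membranes from CHO cells expressing the receptor; filter-based scintillation counting after 1 hour of compound exposure. Loss of specific binding relative to DMSO baseline; primary screen at 25 uM in duplicate, actives then run in concentration series.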
# [2] = biological target: rat Adrenergic Receptor, Alpha 2 (Adra2), Non-selective Binding, Adra2a (gene 25083) (UniProt P22909); test: NVS_GPCR_rAdra2_NonSelective: NovaScreen (NVS) G Protein-Coupled Receptor Assay for rat Adrenergic Receptor, Alpha 2 (Adra2), Non-selective Binding (AID 2283299)
# Chain of rat Adrenergic Receptor, Alpha 2 (Adra2), Non-selective Binding, Adra2a (gene 25083) (P22909 whole entry, looked up): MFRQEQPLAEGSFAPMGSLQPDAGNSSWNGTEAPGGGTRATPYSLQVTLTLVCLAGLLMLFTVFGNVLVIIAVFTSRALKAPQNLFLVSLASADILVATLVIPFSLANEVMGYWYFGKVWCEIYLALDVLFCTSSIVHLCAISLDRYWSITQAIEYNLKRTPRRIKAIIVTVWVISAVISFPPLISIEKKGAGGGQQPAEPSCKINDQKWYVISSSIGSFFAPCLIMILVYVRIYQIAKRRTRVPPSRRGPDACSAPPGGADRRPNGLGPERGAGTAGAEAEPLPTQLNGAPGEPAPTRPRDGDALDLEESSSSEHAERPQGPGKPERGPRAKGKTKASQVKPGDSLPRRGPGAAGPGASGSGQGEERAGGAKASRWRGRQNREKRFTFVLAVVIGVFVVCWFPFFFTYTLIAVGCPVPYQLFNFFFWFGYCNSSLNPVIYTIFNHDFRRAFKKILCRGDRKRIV
# Outline: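 Rat cortical membranes, radioligand competitive displacement read by filter-based scintillation counting 1.25 hours after dosing. Primary screen in duplicate at 25 uM; actives followed up in concentration series.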
# [3] = NVS_IC_rCaBTZCHL: NovaScreen (NVS) Ion Channel Assay for Calcium Channel, Type L, Benzothiazepine Site (CaBTZCHL) (AID 2283337)
# Outline: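 Radioligand displacement at the benzothiazepine site using rat cortical membranes; bound label measured by filtration and scintillation counting 1.5 h after dosing. Single-point 25 uM in duplicate, then concentration series; DMSO baseline.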
# [4] = biological target: human Androgen Receptor (AR), AR (gene 367) (UniProt P10275); test: NVS_NR_hAR: NovaScreen (NVS) Nuclear Receptor Binding Assay for human Androgen Receptor (AR) (AID 2283332)
# Chain of human Androgen Receptor (AR), AR (gene 367) (P10275 whole entry, looked up): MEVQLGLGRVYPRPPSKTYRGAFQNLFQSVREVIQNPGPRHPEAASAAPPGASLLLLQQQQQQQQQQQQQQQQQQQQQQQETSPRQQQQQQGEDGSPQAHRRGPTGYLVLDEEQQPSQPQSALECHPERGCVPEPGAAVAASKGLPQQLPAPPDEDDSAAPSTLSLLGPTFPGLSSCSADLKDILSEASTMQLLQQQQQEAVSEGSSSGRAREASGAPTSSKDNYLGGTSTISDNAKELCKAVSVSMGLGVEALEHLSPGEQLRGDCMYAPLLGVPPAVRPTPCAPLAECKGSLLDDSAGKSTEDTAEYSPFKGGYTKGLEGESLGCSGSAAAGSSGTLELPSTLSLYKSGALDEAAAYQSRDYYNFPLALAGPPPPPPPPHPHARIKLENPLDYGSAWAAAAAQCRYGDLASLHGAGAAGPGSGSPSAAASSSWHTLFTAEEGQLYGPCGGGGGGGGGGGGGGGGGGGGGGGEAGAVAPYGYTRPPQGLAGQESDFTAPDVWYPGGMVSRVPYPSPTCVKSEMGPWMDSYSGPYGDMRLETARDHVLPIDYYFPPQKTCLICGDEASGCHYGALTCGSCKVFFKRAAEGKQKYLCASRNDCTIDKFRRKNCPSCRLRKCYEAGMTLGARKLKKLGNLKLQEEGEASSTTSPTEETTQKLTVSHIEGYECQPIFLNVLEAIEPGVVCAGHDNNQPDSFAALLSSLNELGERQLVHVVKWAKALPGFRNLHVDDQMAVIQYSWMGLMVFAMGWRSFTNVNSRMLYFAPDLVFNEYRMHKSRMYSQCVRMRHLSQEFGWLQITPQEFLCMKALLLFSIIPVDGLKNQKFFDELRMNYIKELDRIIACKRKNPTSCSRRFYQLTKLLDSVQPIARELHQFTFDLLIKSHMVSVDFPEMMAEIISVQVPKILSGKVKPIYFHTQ
# Outline: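 Actives from a duplicate 25 uM single-point screen went on to concentration series. Read-out after 20 h was scintillation counting of displaced radioligand in LnCAP extract, with DMSO as baseline.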
compound,measurement,setting,value
CCCCCCCCCCCCCCCC[N+](C)(C)Cc1ccccc1,AC50,[1],0.584 µM (active)
same,AC50,[2],38.6 µM (active)
CCN(CC)c1ccc2c(C)cc(=O)oc2c1,AC50,[1],10.3 µM (active)
Oc1ccc(Nc2ccccc2)cc1,outcome,[2],inactive
same,outcome,[3],inactive
CC(=O)Nc1ccc(N=Nc2cc(C)ccc2O)cc1,AC50,[4],31.4 µM (active)
